{
  "source": "PubChem BioAssay",
  "note": "“And” between values parts separate entries of the source, which are not always exact repeats. Equal values may be shown once. Values without a mark were called inactive. How the calls were made is not given here.",
  "data": [
    {"target": "Pantothenate synthetase (Mycobacterium tuberculosis (strain ATCC 25618 / H37Rv)) (UniProt P9WIL5)", "sequence (P9WIL5 whole entry, looked up)": "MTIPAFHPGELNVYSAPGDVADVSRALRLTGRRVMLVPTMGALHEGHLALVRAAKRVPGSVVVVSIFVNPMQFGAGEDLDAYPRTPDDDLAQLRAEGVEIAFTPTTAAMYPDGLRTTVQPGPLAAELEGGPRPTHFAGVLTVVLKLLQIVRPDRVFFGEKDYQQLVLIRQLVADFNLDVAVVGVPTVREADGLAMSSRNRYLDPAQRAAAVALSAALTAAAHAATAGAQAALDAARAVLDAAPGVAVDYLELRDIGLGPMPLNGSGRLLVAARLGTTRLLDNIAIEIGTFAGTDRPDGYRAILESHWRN", "experiment": "Recombinant Mtb pantothenate synthetase (PanC) inhibitors, coupled enzyme, confirmatory (AID 375);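 further: 0% = full reaction with vehicle and 100% = no enzyme background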", "conditions": "coupled enzyme assay; at 10 µM, active compounds read high", "values": [
      {"smiles": "c1cc(C(c2nnnn2C2CCCC2)N2CCOCC2)ccn1", "note": "(centres undefined)", "inhibition": "4%"},
      {"smiles": "CCOC(=O)c1ccccc1NC1CC(=O)N(c2ccccc2C)C1=O", "note": "(centres undefined)", "inhibition": "0%"},
      {"smiles": "COc1ccc(C2C(C#N)=C(N)OC3=C2C(=O)CC(C)C3)c(OC)c1OC", "note": "(centres undefined)", "inhibition": "0%"},
      {"smiles": "CC1(C)Oc2ccc3ccc(=O)oc3c2C(N2CCCCC2)C1O", "note": "(centres undefined)", "inhibition": "0%"},
      {"smiles": "Cc1nnc(SCC(=O)Nc2ccc3c4c(cccc24)CC3)n1C", "inhibition": "0%"},
      {"smiles": "Cc1cc(OCC(=O)Nc2ccc3oc(-c4ccncc4)nc3c2)ccc1Cl", "inhibition": "0%"},
      {"smiles": "COc1ccc(C2CC(c3cccc(C)c3)n3ncnc3N2)cc1", "note": "(centres undefined)", "inhibition": "0%"},
      {"smiles": "N#CCc1ccc(NC(=O)Nc2cccc(Cl)c2)cc1", "inhibition": "0%"},
      {"smiles": "Cc1noc(C)c1CSc1nc2cc(S(=O)(=O)N3CCOCC3)ccc2o1", "inhibition": "0%"},
      {"smiles": "CCOc1ccccc1CNC(=O)CCN1C(=O)COc2ccccc21", "inhibition": "0%"},
      {"smiles": "CCCCOc1ccc(C(=O)Nc2ccc(N3CCN(C(C)=O)CC3)cc2)cc1", "inhibition": "0%"},
      {"smiles": "Cc1nc2c(-c3ccccc3)c(C)[nH]n2c(=O)c1Cl", "inhibition": "0%"},
      {"smiles": "Cc1ccc(NCc2nnc(SCC(=O)N3CCCCC3)n2CC2CCCO2)c(C)c1", "note": "(centres undefined)", "inhibition": "3%"},
      {"smiles": "Cc1[nH]nc2c1C1(C(=O)N(Cc3ccc(Cl)cc3)c3ccccc31)C(C#N)=C(N)O2", "note": "(centres undefined)", "inhibition": "0%"},
      {"smiles": "CC(C)NC(=O)c1ccccc1NC(=O)c1ccccc1N(C)S(C)(=O)=O", "inhibition": "4%"},
      {"smiles": "CC(OC(=O)c1cccc(NS(C)(=O)=O)c1)C(=O)Nc1ccc(N2CCOCC2)cc1", "note": "(centres undefined)", "inhibition": "0%"},
      {"smiles": "CCn1c(=O)n(CC(=O)Nc2cc(OC)ccc2OC)c(=O)c2ccccc21", "inhibition": "10%"},
      {"smiles": "O=C1c2ccccc2-c2ccc(C(=O)N3CCOCC3)cc21", "inhibition": "0%"},
      {"smiles": "C[C@]12CCC(=O)C=C1CC[C@@H]1[C@@H]2[C@@H](O)C[C@@]2(C)[C@H]1CC[C@]2(O)C(=O)COC(=O)CCC(=O)O", "inhibition": "0% and 2%"},
      {"smiles": "O=C(CSc1nnc(-c2cccs2)o1)N1CCOCC1", "inhibition": "0%"},
      {"smiles": "CCOC(=O)N1CCN(C(=O)Cn2ncn3nc(-c4cccs4)cc3c2=O)CC1", "inhibition": "0%"},
      {"smiles": "COCc1cc(C)nc(Nc2ccc(C)cc2C)c1C#N", "inhibition": "0%"},
      {"smiles": "CN(C)CCC(c1ccc(Br)cc1)c1ccccn1", "note": "(centres undefined)", "inhibition": "0%"},
      {"smiles": "COc1cc(Cn2c(-c3nonc3N)nc3ccccc32)ccc1C", "inhibition": "0%"},
      {"smiles": "c1ccc2c(c1)nc(-c1ccncc1)n1nnnc21", "inhibition": "11%"},
      {"smiles": "CCNCc1cc2cc(C)ccc2[nH]c1=O", "inhibition": "0%"},
      {"smiles": "C=CCc1ccccc1OCCCCN1CCCC1", "inhibition": "0%"},
      {"smiles": "CCOc1ccc(-n2c(=O)cc(N3CCN(c4ccccc4)CC3)[nH]c2=O)cc1", "inhibition": "0%"},
      {"smiles": "CSc1ncc(Cl)c(C(=O)Nc2ccc(S(=O)(=O)N3CCOCC3)cc2)n1", "inhibition": "0%"},
      {"smiles": "CCOC(=O)C1CCCn2c1nc1sc3c(c1c2=O)CCCC3", "note": "(centres undefined)", "inhibition": "0%"},
      {"smiles": "Cc1nnc(SCC(=O)N(C(C)C)C(C)C)nc1C", "inhibition": "7%"},
      {"smiles": "O=C(C1CCCO1)N1CCN(Cc2nc3ccccc3c(=O)[nH]2)CC1", "note": "(centres undefined)", "inhibition": "0%"},
      {"smiles": "O=C(CCCCn1c(=O)[nH]c2ccsc2c1=O)NCc1cccnc1", "inhibition": "5%"},
      {"smiles": "Cc1cccnc1NC(=O)CCCN1C(=O)c2ccccc2C1=O", "inhibition": "0%"},
      {"smiles": "Cc1cccc(N2C(=O)CC(N3CCN(C(=O)c4ccccc4)CC3)C2=O)c1", "note": "(centres undefined)", "inhibition": "5%"},
      {"smiles": "Cc1ccc2cccc(SCC(=O)N3CCOCC3)c2n1", "inhibition": "5%"},
      {"smiles": "Cc1nn(C)c(C)c1CN(C)C(=O)c1cc2nc(-c3ccco3)cc(C(F)(F)F)n2n1", "inhibition": "0%"},
      {"smiles": "O=C(Nc1ccc2c(c1)OCO2)c1nn(-c2ccccc2)c(=O)c2ccccc12", "inhibition": "3%"},
      {"smiles": "CCOc1ccc(NC(=O)CN2CCN(CC(=O)c3ccc(OCC)cc3)CC2)cc1", "inhibition": "4%"}
    ]}
  ]
}
